“And” between values parts separate entries of the source, which are not always exact repeats. Equal entries are not always repeated. Inconclusive results are not listed. Entries that show only a call come without a potency. Some compounds were tested as several samples or in several runs, with calls that do not always agree. The source made the active and inactive calls. Unless noted, calls follow the shape of the dose curve; as a rule, active = well fitted curve in the direction sought with a large enough effect; inconclusive = small, poorly fitted or top-dose-only effect, or another doubt; inactive = no such curve, though single readings can be large; an effect the other way counts as inactive or inconclusive.
Tests used:
[1] = target: Catechol O-methyltransferase (Homo sapiens) (UniProt P21964); assay: Confirmatory Screen for Target Class Profiling of Small Molecule Inhibitors of Methyltransferases (AID 1745852; calls by dose curve; also: potency is read from the fitted curve at half-maximal effect); conditions: MTase-Glo luminescence, SAH detection, recombinant enzyme; measured here: COMT max response; stronger effect = lower value
Chain of Catechol O-methyltransferase (Homo sapiens) (P21964 whole entry, looked up): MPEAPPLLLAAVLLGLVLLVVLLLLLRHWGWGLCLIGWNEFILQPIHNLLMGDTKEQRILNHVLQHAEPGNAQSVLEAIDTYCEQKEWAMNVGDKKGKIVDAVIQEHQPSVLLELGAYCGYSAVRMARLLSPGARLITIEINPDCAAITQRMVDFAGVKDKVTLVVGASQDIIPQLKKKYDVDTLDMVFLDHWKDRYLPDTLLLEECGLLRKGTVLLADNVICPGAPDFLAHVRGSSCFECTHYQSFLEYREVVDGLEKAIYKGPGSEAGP

[2] = target: Guanidinoacetate N-methyltransferase (Homo sapiens) (UniProt Q14353); assay: as above; conditions: MTase-Glo luminescence, SAH detection, recombinant enzyme; activity change, negative = inhibition: at 57.3 µM (top of the series) unless noted; series mostly up to 57.3 µM
[3] = target: Nicotinamide N-methyltransferase (Homo sapiens) (UniProt P40261); assay: as above; conditions: MTase-Glo luminescence, SAH detection, recombinant enzyme; measured here: NNMT max response; stronger effect = lower value
Chain of Nicotinamide N-methyltransferase (Homo sapiens) (P40261 whole entry, looked up): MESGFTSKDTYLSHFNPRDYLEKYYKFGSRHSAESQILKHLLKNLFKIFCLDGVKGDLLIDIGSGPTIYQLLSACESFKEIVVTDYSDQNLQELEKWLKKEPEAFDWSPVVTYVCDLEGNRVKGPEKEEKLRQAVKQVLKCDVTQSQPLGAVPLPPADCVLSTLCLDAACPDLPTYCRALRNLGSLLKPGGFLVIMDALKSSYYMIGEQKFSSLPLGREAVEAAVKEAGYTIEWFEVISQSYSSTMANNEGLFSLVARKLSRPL

[4] = target: Phenylethanolamine N-methyltransferase (Homo sapiens) (UniProt P11086); assay: as above; conditions: MTase-Glo luminescence, SAH detection, recombinant enzyme; measured here: PNMT max response; stronger effect = lower value
Chain of Phenylethanolamine N-methyltransferase (Homo sapiens) (P11086 whole entry, looked up): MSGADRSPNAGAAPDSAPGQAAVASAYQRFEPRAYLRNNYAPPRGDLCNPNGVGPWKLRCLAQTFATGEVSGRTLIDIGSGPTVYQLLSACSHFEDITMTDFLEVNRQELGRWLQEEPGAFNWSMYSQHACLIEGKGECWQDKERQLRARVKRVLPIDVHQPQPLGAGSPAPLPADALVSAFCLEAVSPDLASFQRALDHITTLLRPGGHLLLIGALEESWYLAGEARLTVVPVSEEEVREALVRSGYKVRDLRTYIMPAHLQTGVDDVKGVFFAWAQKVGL

[5] = target: Glutathione peroxidase 1 (Homo sapiens) (UniProt P07203); assay: Primary qHTS Assay for Inhibitors of Recombinant Selenoprotein Glutathione Peroxidase 1 (GPX1) (AID 1845191); conditions: recombinant GPX1, GR-coupled NADPH fluorescence, 15 min; series mostly up to 48.8 µM; also: nearly all actives have a fitted effect of over 65% in size
Chain of Glutathione peroxidase 1 (Homo sapiens) (P07203 whole entry, looked up): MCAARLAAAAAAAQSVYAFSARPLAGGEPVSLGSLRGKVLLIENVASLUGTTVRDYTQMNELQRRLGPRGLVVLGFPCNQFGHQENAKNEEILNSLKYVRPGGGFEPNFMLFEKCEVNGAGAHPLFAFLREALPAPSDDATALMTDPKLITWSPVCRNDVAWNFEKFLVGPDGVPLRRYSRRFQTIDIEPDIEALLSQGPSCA
In short: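 Recombinant GPX1 (10 nM final) was preincubated with compound for 30 min at room temperature, then reacted with 1 mM GSH, 0.5 mM CHP, 0.5 mM NADPH and 100 nM glutathione reductase; NADPH fluorescence (340/450 nm) was read at 0 and 15 min.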

[6] = target: Phospholipid hydroperoxide glutathione peroxidase GPX4 (Homo sapiens) (UniProt P36969); assay: Primary qHTS Assay for Inhibitors of Recombinant Selenoprotein Glutathione Peroxidase 4 (GPX4) (AID 1845192); conditions: recombinant GPX4, GR-coupled NADPH fluorescence, 15 min; series mostly up to 50 µM; also: nearly all actives have a fitted effect of over 65% in size; also: potency is read from the fitted curve at half-maximal effect
Chain of Phospholipid hydroperoxide glutathione peroxidase GPX4 (Homo sapiens) (P36969 whole entry, looked up): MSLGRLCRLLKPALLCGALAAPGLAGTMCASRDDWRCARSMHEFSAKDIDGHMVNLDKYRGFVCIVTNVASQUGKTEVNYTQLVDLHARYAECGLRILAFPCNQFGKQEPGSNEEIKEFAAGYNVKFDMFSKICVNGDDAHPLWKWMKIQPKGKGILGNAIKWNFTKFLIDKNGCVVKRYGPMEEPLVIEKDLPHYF
In short: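 GR-coupled readout: 100 nM GR, 1 mM GSH, 0.5 mM NADPH; NADPH fluorescence (ex 340/em 450 nm) read at t=0 and after 15 min RT. GPX4 200 nM, preincubated 30 min with compound; substrate 0.5 mM CHP.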

[7] = target: Luciferin 4-monooxygenase (Photinus pyralis) (UniProt P08659); assay: Primary firefly luciferase (FLuc) qHTS assay for identification of artifact compounds. (AID 1845220); conditions: purified firefly luciferase, luminescence, 5 min; series mostly up to 54.1 µM; also: nearly all actives have a fitted effect of over 60% in size
In short: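 In this counter-screen for luciferase artifacts, test compounds met substrate (10 uM each luciferin and ATP) before 10 nM enzyme started the reaction. Light output was measured 5 min later.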

[8] = Primary fluorescence-based thiol-reactive (MSTI) qHTS assay for identification of artifact compounds. (AID 1845221); conditions: MSTI thiol-reactivity probe, 1 h; series mostly up to 53.8 µM; also: nearly all actives have a fitted effect of over 65% in size; also: potency is read from the fitted curve at half-maximal effect
In short: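 Compounds were incubated 1 h at room temperature in the dark with the MSTI probe (4 uM) in PBS pH 7.4, 2% DMSO. Signals were normalized between Acetyl-MSTI and MSTI.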

[9] = Primary redox qHTS assay for identification of artifact compounds. (AID 1845223); conditions: Amplex Red/HRP redox cycling with DTT, fluorescence; series mostly up to 53.8 µM
In short: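 Amplex Red (25 uM) and HRP (250 mU/mL) in HBSS, with compounds for 15 min, then 250 uM DTT for 30 min, room temperature, dark. Fluorescence 525/598 nm read; normalized to DMSO and 10 uM DA3003; Hill fit.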

[10] = tested on: Nanoluciferase (engineered Oplophorus gracilirostris luciferase); assay: Primary Nanoluciferase (NLuc) qHTS assay for identification of artifact compounds. (AID 1845222); conditions: NLuc-conditioned medium, Nano-Glo luminescence, 5 min; series mostly up to 54.1 µM; also: potency is read from the fitted curve at half-maximal effect
In short: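 Using secreted nanoluciferase in S16 culture medium (0.22 um filtered, 1:55 dilution), compounds were preincubated 15 min at RT. Signal was generated with Nano-Glo reagent (1:100) over 5 min.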

Structure (SMILES)	activity [1] [%]	Potency [2]	activity [3] [%]	activity [4] [%]	Potency [5]	Potency [6]	Potency [7]	Potency [8]	Potency [9]	activity change, negative = inhibition [2]	Potency [10]
COc1cc(N2CCC(N)CC2)ccc1Nc1ncc(Cl)c(-c2c[nH]c3ccccc23)n1	-32.1	24.1 µM (active)	-35.8	-27	inactive	inactive	inactive	1.89 µM (active)	inactive	–	–
COC1C=C(C)C(O)(CO)C2(C)CCCC(C)(C)C12 (stereo not drawn)	-68.4	–	-3.75	-2.37	inactive	inactive	inactive	inactive	inactive	-5.83%	inactive
CC(C)C[C@H](C(=O)O)c1cc(-c2ccc(C(F)(F)F)cc2)cc(-c2ccc(C(F)(F)F)cc2)c1	-6.76	48.2 µM (active)	-40.6	-16.1	inactive	inactive	inactive	inactive	inactive	–	inactive
O=C(c1ccc(Cl)cc1)N1CCN(c2ccnc3cc(Cl)ccc23)CC1	-6.44	–	-41.3	-10.9	inactive	inactive	inactive	inactive	inactive	-4.09%	–
COc1ccccc1N1CCN(c2ncnc3n[nH]c(Br)c23)CC1	-8.96	–	-42.7	-19.8	inactive	inactive	inactive	inactive	inactive	-0.635%	inactive
O=C([C@@H]1CCCN(c2ccc3[nH]c(C4(n5cc(Cl)cn5)CC4)nc3n2)C1)N1CCCC1	-0.433	–	0.992	0.881	inactive	25.5 µM (active)	inactive	inactive	inactive	0%	–
C=C1C(=O)OC2/C=C(\CO)CC/C=C(\C=O)C(OC)C(OC(=O)C(C)CC)C12 (stereo not drawn)	-88.5	–	4.11	1.39	inactive	inactive	inactive	4.12 µM (active)	inactive	0% [at 29.8 µM]	inactive
Fc1ccc2[nH]ccc2c1-c1nc(N2CCOCC2)c2sc(CN3CCN(CC4CC4)CC3)cc2n1	-1.17	–	-62.5	-22.1	inactive	inactive	inactive	inactive	inactive	0%	inactive
CS(=O)(=O)Nc1ccc2oc3c(OC(F)F)ccc(C(=O)Nc4c(Cl)cncc4Cl)c3c2c1	-3.19	–	-19.3	-4.54	inactive	inactive	inactive	inactive	inactive	-1.02%	inactive
CN1CCN(Cc2ccc(NC(=O)Cc3ccc(Oc4cc(NC(=O)C5CC5)ncn4)cc3)cc2C(F)(F)F)CC1	-8.91	–	-29.5	-13.7	inactive	inactive	inactive	inactive	inactive	0.726%	inactive
CC[C@H]1CN(c2nc(N)c(C(N)=O)nc2Cl)CCN1C1CCN(Cc2ccc(Cl)cc2)CC1	-6.83	–	-61.1	-5.17	inactive	inactive	inactive	inactive	inactive	-2.17% [at 29.8 µM]	inactive
CCCCNc1ncc(C(=O)NCc2ccc(-n3ccnc3)cc2)c(NC2CCC(O)CC2)n1 (stereo not drawn)	-11.6	–	-47.3	-34.7	inactive	inactive	inactive	inactive	inactive	-6.08%	inactive
O=S(=O)(Nc1cc(Cl)c(Oc2cnc3ccccc3c2)c(Cl)c1)c1ccc(Cl)cc1Cl	-8.48	34.1 µM (active)	-47.5	-24	inactive	inactive	inactive	inactive	inactive	–	–
Cc1nc(C#Cc2ccnc(Cl)c2)c(C)n1-c1ccc(F)cc1	-47.3	30.4 µM (active)	-47.6	-47.9	inactive	inactive	inactive	inactive	inactive	–	inactive
C=C1C(=O)OC2C1CCC1(C)C(O)CCC(=C)C21 (stereo not drawn)	-62.8	–	1.08	-1.43	inactive	inactive	inactive	11.9 µM (active)	inactive	-2.15%	inactive
C=C1C(=O)O[C@@H]2C=C(COC(C)=O)CC/C=C(\CO)CC[C@@H]12	-83.7	–	2.08	0.0072	inactive	inactive	inactive	inactive	inactive	2.22%	inactive
CCCc1cc2c(N3CCN(C4=NCC(C)(C)S4)CC3)ncnc2s1	-3.43	–	-77.1	-5.27	inactive	inactive	inactive	inactive	inactive	1.29%	inactive
C[C@H](Nc1cc2c(-c3ccc4c(c3)OCO4)noc2cn1)c1ccccc1	-8.55	–	-7.23	-13.9	inactive	inactive	inactive	inactive	inactive	-10.4%	–
COc1c(CCC(=O)O)cccc1O[C@@H]1O[C@H](CO)[C@@H](O)[C@H](O)[C@H]1O	-74.9	–	0.561	-9.51	inactive	inactive	inactive	13.1 µM (active)	inactive	2.56%	inactive

Structure (SMILES)	activity [1] [%]	Potency [2]	activity [3] [%]	activity [4] [%]	Potency [5]	Potency [6]	Potency [7]	Potency [8]	Potency [9]	activity change, negative = inhibition [2]	Potency [10]
Cc1cc(NC(=O)NCCN2CCC(O)(Cc3ccccc3)CC2)c2ccccc2n1	-2.12	–	2.4	0.991	inactive	inactive	inactive	inactive	inactive	0%	inactive
COc1cc(/C=C2\CCCN([C@@H](C)c3ccc(F)cc3)C2=O)ccc1-n1cnc(C)c1	-8.51	2.41 µM (active)	-25.5	-13	inactive	inactive	inactive	inactive	inactive	–	inactive
CCN(CC)C(=O)c1ccc(Nc2nc(OCC3CCCCC3)c3[nH]cnc3n2)cc1	-18.1	30.4 µM (active)	-75.3	-18.4	inactive	inactive	inactive	inactive	inactive	–	inactive
CC(C)(C[C@@](O)(Cc1cc2ccncc2[nH]1)C(F)(F)F)c1cc(F)ccc1O	1.72	–	-1.53	-1.87	inactive	inactive	inactive	inactive	inactive	0%	inactive
CC(F)(F)CN1CCOc2c(nn(-c3ccccc3Cl)c2-c2ccc(Cl)cc2)C1=O	-4.22	–	-32.3	-3.99	inactive	inactive	inactive	inactive	inactive	0.516%	–
COc1cccc(-c2cn(-c3ccc(CCN4CCC(O)CC4)cc3)c3ncnc(N)c23)c1	-79.5	24.1 µM (active)	-80.6	-84.3	inactive	inactive	inactive	inactive	inactive	–	inactive
CC(C)(C)Sc1c(CC(C)(C)C(=O)O)n(Cc2ccc(Cl)cc2)c2ccc(OCc3ccc4ccccc4n3)cc12	1.57	inactive	-17.1	-5.18	inactive	inactive and 8.06 µM (active)	inactive	inactive	inactive	–	inactive
C[C@H](Oc1cc(-c2cnn(C3CCNCC3)c2)cnc1N)c1c(Cl)ccc(F)c1Cl	-64.7	27.1 µM (active)	-75.2	-61.8	inactive	inactive	inactive	inactive	inactive	–	inactive
Cn1cc(-c2ccc(F)c(C(F)(F)F)c2)nc1C1CCN(c2ncnc3[nH]ncc23)CC1	2.12	–	-37.5	-1.21	inactive	inactive	inactive	inactive	inactive	1.12% [at 9.47 µM]	inactive
CCCSc1nc(N[C@@H]2C[C@H]2c2ccc(F)c(F)c2)c2nnn([C@@H]3C[C@H](OCCO)[C@@H](O)[C@H]3O)c2n1	-40.7	48.2 µM (active)	-50.5	-36.5	inactive	inactive	inactive	inactive	inactive	–	inactive
C=C1C(=O)OC2C1CCC1(C)C(O)CC=C(C)C21 (stereo not drawn)	-60.3	–	-3.54	-2.19	inactive	inactive	inactive	11.9 µM (active)	inactive	-6.03%	inactive
Cc1cc(C)cc(-c2cnc3cc(Cl)c(-c4cccc(O)c4)cc3c2OCCCN)c1	-38.4	42.9 µM (active)	-83.8	-37.3	inactive	inactive	inactive	inactive	inactive	–	–
CC[N+]1(C/C2=C/CCCCCC2)CCC(NC(=O)C2c3cc(Cl)ccc3Oc3ccc(Cl)cc32)CC1 (stereo not drawn)	-37.4	–	-28	-2.38	inactive	inactive	inactive	inactive	inactive	0%	inactive
O=C(Nc1ccc(C(F)(F)F)cn1)N1CCN(c2ncccc2C(F)(F)F)CC1	-1.28	–	-0.919	-60.8	inactive	inactive	inactive	inactive	inactive	0%	inactive
NCC(CNc1nc(Nc2cccc(NC(=O)N3CCCC3)c2)ncc1I)C(=O)c1cccs1 (stereo not drawn)	-3.81	–	-36.6	-13.7	inactive	inactive	inactive	inactive	inactive	0%	inactive
C=C1C(=O)OC2C(OC(=O)C=C(C)C)C(C)=C3C(=O)C=C(C)C3C(O)C12 (stereo not drawn)	-65.9	–	2.7	4.72	inactive	inactive	inactive	inactive	inactive	-0.769%	7.4 µM (active)
CN(C)CCOC(C)(c1ccccc1)c1ccc(Cl)cc1 (stereo not drawn)	-7.63	–	-25.2	-3.91	inactive	inactive	inactive	inactive	inactive	-4.69%	inactive
COc1cc2c(Nc3cc(F)c(Cl)c(Cl)c3)ncnc2cc1OCC1CCCN(C)CCC1	-15.2	–	-13.9	-10.4	inactive	inactive	inactive	inactive	inactive	-2.91%	inactive
CCn1c(-c2nonc2N)nc2c(C#CC(C)(C)O)ncc(OCC3CCCNC3)c21 (stereo not drawn)	-1.89	–	-28	-3.65	inactive	inactive	inactive	inactive	inactive	0.279%	inactive

Source: PubChem BioAssay (NCATS)
